Laboratory results: PubChem BioAssay (NCATS)
Inconclusive results are not listed. A number with no mark means an inactive call. Calls of active or inactive are those of the source. The call rests on the fitted dose curve; in most records, active means well fitted curve in the direction sought with a large enough effect; inconclusive means small, poorly fitted or top-dose-only effect, or another doubt; inactive means no such curve, though single readings can be large or run the other way.

biological target: Protein phosphatase 1D (Homo sapiens) (UniProt O15297); assay: Rhodamine-PBP qHTS Assay for Modulators of WT P53-Induced Phosphatase 1 (WIP1) (AID 1347425); conditions: recombinant WIP1, Rhodamine-PBP phosphate fluorescence, real-time; series mostly up to 57.5 µM; activity change, negative = inhibition: at the top concentration
Sequence (O15297 whole entry, looked up): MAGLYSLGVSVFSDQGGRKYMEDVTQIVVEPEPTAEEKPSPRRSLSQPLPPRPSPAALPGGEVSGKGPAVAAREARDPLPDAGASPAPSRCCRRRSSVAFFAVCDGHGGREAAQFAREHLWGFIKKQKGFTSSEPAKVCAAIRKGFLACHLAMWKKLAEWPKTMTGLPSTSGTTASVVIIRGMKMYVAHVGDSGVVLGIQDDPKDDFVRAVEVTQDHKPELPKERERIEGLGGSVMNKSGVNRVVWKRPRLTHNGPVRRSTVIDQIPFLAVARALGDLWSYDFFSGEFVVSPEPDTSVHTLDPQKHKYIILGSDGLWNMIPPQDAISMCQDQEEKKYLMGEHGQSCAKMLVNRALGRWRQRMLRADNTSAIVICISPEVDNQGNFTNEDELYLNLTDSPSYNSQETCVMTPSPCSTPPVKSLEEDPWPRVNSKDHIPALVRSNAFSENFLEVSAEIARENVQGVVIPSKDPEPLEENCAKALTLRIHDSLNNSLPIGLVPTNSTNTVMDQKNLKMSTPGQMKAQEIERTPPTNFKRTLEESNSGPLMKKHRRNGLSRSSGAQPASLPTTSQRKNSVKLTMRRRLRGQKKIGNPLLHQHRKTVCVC
From the text: Assay Provider (PI): Nathan Coussens Ph.D.
National Center for Advancing Translational Sciences (NCATS), Rockville, MD
National Institute of Health (NIH), Bethesda, Maryland
WT P53-Induced Phosphatase 1 (WIP1) is a member of the magnesium-dependent serine/threonine protein phosphatase (PPM) family and is induced by P53 in response to DNA damage. In several human cancers, the WIP1 protein is overexpressed, which is generally associated with a worse prognosis. Although WIP1 is an attractive therapeutic target, no potent, selective, and bioactive small-molecule modulator with favorable pharmacokinetics has been reported. Phosphatase enzymes are among the most challenging targets for small molecules because of the difficulty of achieving both modulator selectivity and bioavailability. Another major obstacle has been the availability of robust and physiologically relevant phosphatase assays that are suitable for high-throughput screening.
Here, we describe two orthogonal biochemical WIP1 activity assays that utilize phosphopeptides from native WIP1 substrates. We optimized a RapidFire MS assay to quantify the enzymatically dephosphorylated peptide reaction product in a 384-well format. Additionally, a redshifted Rhodamine-PBP fluorescence assay was optimized in a 1,536-well format to enable real-time WIP1 activity measurements through the detection of the orthogonal reaction product, Pi. We validated these two optimized assays by quantitative high-throughput screening against the National Center for Advancing Translational Sciences (NCATS) Pharmaceutical Collection and used secondary assays to confirm and evaluate inhibitors identified in the primary screen.
SEQUENCE No. (e.g., 1, 2, 3, etc.); […] (e.g., Cells, Incubation, Reagent, etc.); VALUE; DESCRIPTION
1; Reagent; 3 uL; WIP1 (6.7 nM), Rh-PBP (13.3 uM), columns 1-48
3; Library Compounds; 23 nL; NCATS Pharmaceutical Collection, column 5-48
4; Control Compounds; DMSO in column 2, GSK2830371 (57.5 uM, final) in 3-fold serial dilutions in column 3, GSK2830371 (1.15 uM, final) in column 4
5; Time; 1 hr; incubation
6; Detection; fluorescence (f0); ViewLux, excitation filter = 525 nm, emission filter = 598 nm
7; Reagent; 1 uL; VEPP-pS-QETFS (40 uM), columns 2-48
8; Detection; fluorescence (f1); ViewLux, excitation filter = 525 nm, emission filter = 598 nm
NOTES (numbers refer to sequence above)
1 & 2; Black medium binding Greiner 1536-well plates (# 789176-F); assay buffer: 50 mM Tris-HCl pH 7.5, 30 mM MgCl2, 1mM TCEP, 0.1 mM EGTA, 75 ug/mL BSA; dispensed with a BioRaptr liquid handler (Beckman Coulter).
3 & 4; Kalypsys pintool (equipped with 1536 pinhead, Wako USA) transfer. Tip wash sequence: DMSO, methanol, 3 sec vacuum dry.
5; Room temperature incubation.
7; VEPPL-pS-QETFS in assay buffer dispensed with a BioRaptr; final reaction conditions: 5 nM WIP1, 10 uM VEPPL-pS-QETFS, 10 uM Rh-PBP, 50 mM Tris-HCl pH 7.5, 30 mM MgCl2, 1 mM TCEP, 0.1 mM EGTA, 75 ug/mL BSA.
8; Measurement taken at 1 min intervals for 11 min. Delta readout = f1 - f0.

SMILES	activity change, negative = inhibition	outcome
CN(C)CCCN1c2ccccc2Sc2ccc(Cl)cc21	4.56%	–
C[C@H](N)[C@H](O)c1cccc(O)c1	3.09%	–
COC(=O)[C@H]1[C@H]2C[C@@H]3c4[nH]c5cc(OC)ccc5c4CCN3C[C@H]2C[C@@H](OC(=O)COc2ccc(OC)cc2)[C@@H]1OC	9.73%	–
CC(CN(C)C)CN1c2ccccc2CCc2ccccc21 (stereo not given)	20.9%	–
CC1(C)Oc2ccc(C#N)cc2[C@@H](N2CCCC2=O)[C@@H]1O	-7.34%	–
CC(O)CN(CCN(CC(C)O)CC(C)O)CC(C)O (stereo not given)	11.7%	–
O=Cc1ccccc1C=O	23%	–
CN(C)CC[C@@H](c1ccc(Cl)cc1)c1ccccn1	1.26%	–
Nc1ncnc2c1ncn2[C@@H]1O[C@H](CO)[C@@H](O)[C@H]1O	-0.618%	–
C#CCN(C)Cc1ccccc1	-6.21%	–
Cc1cc2nc3c(=O)[nH]c(=O)nc-3n(C[C@H](O)[C@H](O)[C@H](O)CO)c2cc1C	14.4% [at 23.8 µM]	–
O=C(CCCN1CCN(c2ccccn2)CC1)c1ccc(F)cc1	-11.5%	–
CC[C@H]1CN2CCc3cc(OC)c(OC)cc3[C@@H]2C[C@@H]1C[C@H]1NCCc2cc(OC)c(OC)cc21	-10.7%	–
CC(=O)CCC(=O)O	5.92%	–
CCN(CC)CCCC(C)Nc1c2ccc(Cl)cc2nc2ccc(OC)cc12 (stereo not given)	-0.108%	–
CCCCCCCCCCCCOS(=O)(=O)O	-11.2%	–
COC(=O)C1=C(C)NC(C)=C(C(=O)OC)C1c1ccccc1[N+](=O)[O-]	-12.7%	–
CCCCCCCCCCCCCCCCCCOCC(O)CO (stereo not given)	0.897%	–
NCCNCCNCCN	4.77%	–
O=C(O)c1ccccc1-c1ccc(C(F)(F)F)cc1	3.19%	–

SMILES	activity change, negative = inhibition	outcome
CCN(CC)CCNC(C(=O)OCCC(C)C)c1ccccc1 (stereo not given)	0.108%	–
O=C1c2c(O)cccc2Cc2cccc(O)c21	-6.07%	–
CN1CCCCC1CCN1c2ccccc2Sc2ccc(S(C)=O)cc21 (stereo not given)	11.7%	–
NC(=O)N/N=C/c1ccc([N+](=O)[O-])o1	–	inactive
COc1ccccc1O	14.1% [at 116 µM]	–
O=C(O)CC(O)C(=O)O (stereo not given)	0.897%	–
C[C@]12CC[C@@H]3c4ccc(O)cc4CC[C@H]3[C@@H]1CC[C@@H]2OC(=O)CCC1CCCC1	-8.58%	–
Cc1cccc(C)c1NC(=O)CN(CC(=O)O)CC(=O)O	6.14%	–
C[C@H]1O[C@@H](n2cc(F)c(=O)[nH]c2=O)[C@H](O)[C@@H]1O	12.3%	–
CCCCCCCCCCCCCCCC(=O)NCCO	3.63%	–
CCCCN(CCCC)CCCOC(=O)c1ccc(N)cc1	11%	–
OCc1cc(C(O)CNCCCCCCOCCCCc2ccccc2)ccc1O (stereo not given)	8.5%	–
CC[N+](CC)(CC)CCOc1ccc(/C=C/c2ccccc2)cc1	-8.03%	–
CC1(C)S[C@@H]2[C@H](NC(=O)Cc3ccccc3)C(=O)N2[C@H]1C(=O)O (tested in a mixture with another compound)	-1.69%	–
Oc1ccc(C(O)CNCCCCCCNCC(O)c2ccc(O)c(O)c2)cc1O (stereo not given)	-7.93%	–
COc1ccc(S(=O)(=O)Nc2nnc(CC(C)C)s2)cc1	-23.5%	–
CC(=O)c1ccc2c(c1)N(CCCN(C)C)c1ccccc1S2	9.51%	–
O=C1NC(=O)[C@@]2(CCOc3ccc(F)cc32)N1	7.29%	–
NC(=O)NNc1ccccc1	2.33%	–
O=S(=O)(O)c1cc(I)c(O)c2ncccc12	-0.927%	–
